Data from ChEMBL document CHEMBL1157539, “Thousands of chemical starting points for antimalarial lead identification” (Nature, 2010).

Experiments:
Format in all cases: functional
Plasmodium falciparum [1] = assay: GSK_TCMDC: Inhibition of Plasmodium falciparum 3D7 in whole red blood cells, using parasite LDH activity as an index of growth. Test compounds present at 2uM
Plasmodium falciparum [2] = assay: GSK_TCMDC: Inhibition of Plasmodium falciparum Dd2 in whole red blood cells, using parasite LDH activity as an index of growth. Test compounds present at 2uM
HepG2 = assay: GSK_TCMDC: Percent inhibition of human HepG2 cell line. Test compounds present at 10uM.

Structure (SMILES)	Inhibition (Plasmodium falciparum [1])	Inhibition (Plasmodium falciparum [2])	Inhibition (HepG2)
Nc1nc2c(ncn2COC(COCc2ccccc2)COCc2ccccc2)c(=O)[nH]1.Nc1nc2ncn(COC(COCc3ccccc3)COCc3ccccc3)c2c(=O)[nH]1	86%	57%	18%
Cc1cc(N(C)C)nc(Nc2ccc(NC(=O)c3ccc(Br)o3)cc2)n1	100%	57%	1%
Cc1ccc(Nc2nc(C)cc(NCc3ccc(-n4ccnc4)cc3)n2)cc1	100%	100%	33%
CCc1ccc(NC(=O)c2ccc(CN3CCCN(CC4CCCCC4)CC3)cc2)cc1.O=C(O)C(F)(F)F	96%	48%	48%
COc1ccc2nccc(N3CCCN(CCNS(=O)(=O)c4ccc5c(c4)NC(=O)CS5)CC3)c2n1.Cl	97%	15%	0%
COc1ccc(C2=CCN(c3ccc(Cl)c(Cl)c3)C2=O)cc1OCCN1CCCCC1.Cl	97%	99%	19%
O=C(/C=C/c1ccc(Cl)c(Cl)c1)NCCCCCN1CCCC(c2c[nH]c3ccccc23)C1 (stereo not given)	99%	22%	25%
CC(=O)N1c2ccccc2C(C)=CC1(C)C	97%	11%	3%
CCCNCc1ccc(-c2ccc(CN(CCOC)C(=O)Cc3cccnc3)cc2)nc1.O=C(O)C(F)(F)F	92%	13%	10%
N#Cc1ccc(N2CCN(Cc3ccc(-c4ccc(-c5nc6ccccc6[nH]5)s4)cc3)CC2)nc1.O=C(O)C(F)(F)F	99%	63%	17%
